Measurements from PMC7862700, “An all-to-all approach to the identification of sequence-specific readers for epigenetic DNA modifications on cytosine”.

Assays:
Assay in all cases: DAPPL (digital affinity profiling via proximity ligation, sequencing); 10 mM Tris-HCl pH 7.5, 50 mM NaCl, 1 mM DTT, 4% glycerol, room temperature, 30 min; GST-TFs on glutathione beads, 16-mer random dsDNA library, 0.1% formaldehyde crosslink after washing; high values mean tight binding
FLI1 = molecular target: T1, FLI1 (Homo sapiens, UniProt Q01543 1-452); conditions: protein: recombinant; tags: N-terminal GST; dsDNA, one strand shown
T1 sequence: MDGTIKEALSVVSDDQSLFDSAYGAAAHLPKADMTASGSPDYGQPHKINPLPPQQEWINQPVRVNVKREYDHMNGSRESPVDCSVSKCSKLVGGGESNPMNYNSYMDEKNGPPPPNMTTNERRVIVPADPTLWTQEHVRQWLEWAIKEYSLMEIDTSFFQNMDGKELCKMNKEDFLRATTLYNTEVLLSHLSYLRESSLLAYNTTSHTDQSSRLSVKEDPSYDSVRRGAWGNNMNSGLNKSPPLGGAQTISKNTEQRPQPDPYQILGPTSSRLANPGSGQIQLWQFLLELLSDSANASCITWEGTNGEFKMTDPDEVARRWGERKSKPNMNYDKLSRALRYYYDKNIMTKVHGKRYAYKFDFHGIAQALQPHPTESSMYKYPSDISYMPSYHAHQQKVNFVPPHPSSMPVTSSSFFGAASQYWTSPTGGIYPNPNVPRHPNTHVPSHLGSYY
In short: (§1)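 The binding signal reported is, for every hexamer, its read frequency for a factor over its read frequency for the tag-only sample. Reads came from pools of yeast-expressed, GST-fused human transcription factors on glutathione beads, barcoded with DNA and mixed with that sample, which were incubated with 200 nmole of a random double-stranded 16-mer DNA library in Tris/NaCl/DTT/glycerol buffer at room temperature for 30 min. After washing, the pools were crosslinked with 0.1% formaldehyde, proximity-ligated with BsaI/T4 ligase for 1 h at 37 °C, PCR-amplified and sequenced on an Illumina NextSeq500.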

ELK1 = molecular target: T2, ELK1 (Homo sapiens, UniProt P19419 1-428); conditions: protein: recombinant; tags: N-terminal GST; dsDNA, one strand shown
T2 sequence: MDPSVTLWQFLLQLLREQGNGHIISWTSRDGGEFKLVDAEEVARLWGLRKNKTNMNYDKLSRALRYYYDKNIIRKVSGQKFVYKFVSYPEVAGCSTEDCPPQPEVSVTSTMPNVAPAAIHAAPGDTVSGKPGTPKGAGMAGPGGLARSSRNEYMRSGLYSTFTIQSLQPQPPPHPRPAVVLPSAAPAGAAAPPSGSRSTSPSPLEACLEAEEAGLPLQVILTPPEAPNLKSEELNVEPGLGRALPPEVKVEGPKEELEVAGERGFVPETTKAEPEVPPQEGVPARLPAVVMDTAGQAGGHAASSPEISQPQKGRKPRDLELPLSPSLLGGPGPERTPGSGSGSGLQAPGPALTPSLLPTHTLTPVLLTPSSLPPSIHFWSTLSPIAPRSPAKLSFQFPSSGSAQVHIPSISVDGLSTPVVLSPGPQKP
In short: as §1

GABPA = molecular target: T3, GABPA (Homo sapiens, UniProt Q06546 1-454); conditions: protein: recombinant; tags: N-terminal GST; dsDNA, one strand shown
T3 sequence: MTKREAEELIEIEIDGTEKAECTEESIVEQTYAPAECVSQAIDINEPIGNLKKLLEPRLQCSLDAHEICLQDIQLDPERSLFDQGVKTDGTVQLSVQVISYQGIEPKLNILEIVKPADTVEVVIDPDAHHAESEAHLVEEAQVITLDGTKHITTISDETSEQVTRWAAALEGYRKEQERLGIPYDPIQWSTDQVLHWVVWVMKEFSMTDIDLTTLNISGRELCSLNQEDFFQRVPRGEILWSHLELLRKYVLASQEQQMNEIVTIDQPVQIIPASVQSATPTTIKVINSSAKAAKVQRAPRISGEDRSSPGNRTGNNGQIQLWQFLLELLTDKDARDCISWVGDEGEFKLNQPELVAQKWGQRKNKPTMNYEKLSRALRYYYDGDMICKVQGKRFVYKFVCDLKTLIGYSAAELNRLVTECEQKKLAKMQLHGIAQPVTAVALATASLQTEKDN
In short: as §1

ERG = molecular target: T4, ERG (Homo sapiens, UniProt P11308 1-479); conditions: protein: recombinant; tags: N-terminal GST; dsDNA, one strand shown
T4 sequence: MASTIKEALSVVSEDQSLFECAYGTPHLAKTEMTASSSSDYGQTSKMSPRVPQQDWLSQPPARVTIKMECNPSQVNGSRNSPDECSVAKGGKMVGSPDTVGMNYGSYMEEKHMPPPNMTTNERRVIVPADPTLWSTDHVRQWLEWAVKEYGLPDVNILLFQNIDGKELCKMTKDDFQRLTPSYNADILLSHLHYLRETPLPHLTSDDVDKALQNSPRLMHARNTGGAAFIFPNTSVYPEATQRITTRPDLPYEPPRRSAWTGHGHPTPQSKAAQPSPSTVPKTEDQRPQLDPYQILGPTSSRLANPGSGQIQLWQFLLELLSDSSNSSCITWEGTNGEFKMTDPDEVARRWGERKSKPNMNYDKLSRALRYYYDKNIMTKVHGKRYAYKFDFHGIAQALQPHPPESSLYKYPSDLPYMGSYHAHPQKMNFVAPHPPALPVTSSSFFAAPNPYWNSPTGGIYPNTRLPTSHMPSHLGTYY
In short: as §1

ELF1 = ELF1 (Homo sapiens, UniProt P32519 1-619); conditions: protein: recombinant; tags: N-terminal GST; dsDNA, one strand shown
In short: as §1

EHF = molecular target: T5, EHF (Homo sapiens, UniProt Q9NZC4 1-300); conditions: protein: recombinant; tags: N-terminal GST; dsDNA, one strand shown
T5 sequence: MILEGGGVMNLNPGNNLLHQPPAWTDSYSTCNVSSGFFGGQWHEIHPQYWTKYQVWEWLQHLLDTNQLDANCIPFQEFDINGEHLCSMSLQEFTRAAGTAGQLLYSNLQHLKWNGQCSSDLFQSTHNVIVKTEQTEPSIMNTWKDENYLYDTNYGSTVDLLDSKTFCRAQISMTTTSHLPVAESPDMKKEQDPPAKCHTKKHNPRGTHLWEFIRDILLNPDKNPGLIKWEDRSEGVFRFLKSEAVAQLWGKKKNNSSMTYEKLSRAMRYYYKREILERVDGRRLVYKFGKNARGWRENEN
In short: as §1

SPI1 = SPI1 (Homo sapiens, UniProt P17947 1-270); conditions: protein: recombinant; tags: N-terminal GST; dsDNA, one strand shown
In short: as §1

SPIB = SPIB (Homo sapiens, UniProt Q01892 1-262); conditions: protein: recombinant; tags: N-terminal GST; dsDNA, one strand shown
In short: as §1

ELK3 = molecular target: T6, ELK3 (Homo sapiens, UniProt P41970 1-407); conditions: protein: recombinant; tags: N-terminal GST; dsDNA, one strand shown
T6 sequence: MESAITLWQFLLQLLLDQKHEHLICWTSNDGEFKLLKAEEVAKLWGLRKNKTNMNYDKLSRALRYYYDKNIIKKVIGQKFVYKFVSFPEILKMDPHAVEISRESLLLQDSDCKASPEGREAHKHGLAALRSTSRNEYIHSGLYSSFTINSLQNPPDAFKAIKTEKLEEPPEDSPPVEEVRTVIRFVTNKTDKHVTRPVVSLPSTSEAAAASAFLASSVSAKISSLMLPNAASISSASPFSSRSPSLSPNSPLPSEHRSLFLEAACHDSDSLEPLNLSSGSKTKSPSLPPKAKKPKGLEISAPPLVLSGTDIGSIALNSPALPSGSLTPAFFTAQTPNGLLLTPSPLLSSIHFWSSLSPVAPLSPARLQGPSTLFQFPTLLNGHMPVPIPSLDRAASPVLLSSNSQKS
In short: as §1

FEV = molecular target: T7, FEV (Homo sapiens, UniProt Q99581 1-238); conditions: protein: recombinant; tags: N-terminal GST; dsDNA, one strand shown
T7 sequence: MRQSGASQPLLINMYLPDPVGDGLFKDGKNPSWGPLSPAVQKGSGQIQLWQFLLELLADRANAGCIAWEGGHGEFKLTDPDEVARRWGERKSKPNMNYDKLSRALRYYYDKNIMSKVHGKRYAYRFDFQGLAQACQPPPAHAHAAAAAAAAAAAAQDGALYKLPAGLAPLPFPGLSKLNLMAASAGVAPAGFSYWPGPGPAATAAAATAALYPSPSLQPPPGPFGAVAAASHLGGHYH
In short: as §1

ETV5 = ETV5 (Homo sapiens, UniProt P41161 1-510); conditions: protein: recombinant; tags: N-terminal GST; dsDNA, one strand shown
In short: as §1

HSF1 = HSF1 (Homo sapiens, UniProt Q00613 1-529); conditions: protein: recombinant; tags: N-terminal GST; chain copies: 3; dsDNA, one strand shown
In short: as §1

SPIC = molecular target: T8, SPIC (Homo sapiens, UniProt Q8N5J4 1-248); conditions: protein: recombinant; tags: N-terminal GST; dsDNA, one strand shown
T8 sequence: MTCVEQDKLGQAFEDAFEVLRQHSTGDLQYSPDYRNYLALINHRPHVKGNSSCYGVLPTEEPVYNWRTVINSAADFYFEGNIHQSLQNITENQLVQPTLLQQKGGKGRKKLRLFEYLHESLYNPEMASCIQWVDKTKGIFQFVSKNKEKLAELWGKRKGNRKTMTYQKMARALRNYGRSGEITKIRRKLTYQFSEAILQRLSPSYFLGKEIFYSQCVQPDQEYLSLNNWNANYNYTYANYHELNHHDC
In short: as §1

ELF4 = ELF4 (Homo sapiens, UniProt Q99607 1-663); conditions: protein: recombinant; tags: N-terminal GST; dsDNA, one strand shown
In short: as §1

ELK4 = molecular target: T9, ELK4 (Homo sapiens, UniProt P28324-2 1-405); conditions: protein: recombinant; tags: N-terminal GST; dsDNA, one strand shown
T9 sequence: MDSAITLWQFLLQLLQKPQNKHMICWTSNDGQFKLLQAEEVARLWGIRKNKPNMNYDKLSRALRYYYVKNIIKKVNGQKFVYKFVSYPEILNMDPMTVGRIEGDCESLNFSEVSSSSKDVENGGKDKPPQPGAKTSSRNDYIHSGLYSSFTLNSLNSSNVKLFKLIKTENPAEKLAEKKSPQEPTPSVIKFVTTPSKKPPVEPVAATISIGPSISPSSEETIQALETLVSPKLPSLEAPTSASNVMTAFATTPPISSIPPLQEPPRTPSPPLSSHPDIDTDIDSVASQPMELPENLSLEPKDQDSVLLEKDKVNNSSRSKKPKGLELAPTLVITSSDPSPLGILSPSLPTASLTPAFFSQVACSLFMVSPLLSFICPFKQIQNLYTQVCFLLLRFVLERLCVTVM
In short: as §1

ETV2 = molecular target: T10, ETV2 (Homo sapiens, UniProt O00321 1-342); conditions: protein: recombinant; tags: N-terminal GST; dsDNA, one strand shown
T10 sequence: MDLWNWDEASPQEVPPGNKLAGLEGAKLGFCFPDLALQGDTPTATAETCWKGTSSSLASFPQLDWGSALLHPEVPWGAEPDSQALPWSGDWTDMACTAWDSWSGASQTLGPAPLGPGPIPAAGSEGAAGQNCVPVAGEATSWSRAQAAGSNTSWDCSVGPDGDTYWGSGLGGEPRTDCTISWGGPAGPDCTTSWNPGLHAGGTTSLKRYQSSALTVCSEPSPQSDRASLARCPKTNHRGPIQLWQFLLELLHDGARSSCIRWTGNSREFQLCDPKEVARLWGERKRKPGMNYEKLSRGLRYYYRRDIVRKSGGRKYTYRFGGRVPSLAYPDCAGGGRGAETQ
In short: as §1

CRX = CRX (Homo sapiens, UniProt O43186 1-299); conditions: protein: recombinant; tags: N-terminal GST; dsDNA, one strand shown
In short: as §1

ETV1 = ETV1 (Homo sapiens, UniProt P50549 1-477); conditions: protein: recombinant; tags: N-terminal GST; dsDNA, one strand shown
In short: as §1

HSF1, sequence (Q00613 whole entry): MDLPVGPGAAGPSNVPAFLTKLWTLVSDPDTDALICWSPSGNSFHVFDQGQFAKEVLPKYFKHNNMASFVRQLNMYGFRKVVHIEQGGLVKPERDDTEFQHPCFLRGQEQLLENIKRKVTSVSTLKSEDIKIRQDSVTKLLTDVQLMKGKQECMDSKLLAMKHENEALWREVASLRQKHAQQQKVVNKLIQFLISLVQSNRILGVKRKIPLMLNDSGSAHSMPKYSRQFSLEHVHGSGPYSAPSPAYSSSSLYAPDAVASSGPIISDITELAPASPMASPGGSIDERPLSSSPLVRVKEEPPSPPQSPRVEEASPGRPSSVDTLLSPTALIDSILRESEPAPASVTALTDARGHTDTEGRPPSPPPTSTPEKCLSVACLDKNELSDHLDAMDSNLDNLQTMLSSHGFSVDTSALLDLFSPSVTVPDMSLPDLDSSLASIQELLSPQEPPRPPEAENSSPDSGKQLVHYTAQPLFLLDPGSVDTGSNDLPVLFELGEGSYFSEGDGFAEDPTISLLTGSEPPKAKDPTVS
ELF4, sequence (Q99607 whole entry): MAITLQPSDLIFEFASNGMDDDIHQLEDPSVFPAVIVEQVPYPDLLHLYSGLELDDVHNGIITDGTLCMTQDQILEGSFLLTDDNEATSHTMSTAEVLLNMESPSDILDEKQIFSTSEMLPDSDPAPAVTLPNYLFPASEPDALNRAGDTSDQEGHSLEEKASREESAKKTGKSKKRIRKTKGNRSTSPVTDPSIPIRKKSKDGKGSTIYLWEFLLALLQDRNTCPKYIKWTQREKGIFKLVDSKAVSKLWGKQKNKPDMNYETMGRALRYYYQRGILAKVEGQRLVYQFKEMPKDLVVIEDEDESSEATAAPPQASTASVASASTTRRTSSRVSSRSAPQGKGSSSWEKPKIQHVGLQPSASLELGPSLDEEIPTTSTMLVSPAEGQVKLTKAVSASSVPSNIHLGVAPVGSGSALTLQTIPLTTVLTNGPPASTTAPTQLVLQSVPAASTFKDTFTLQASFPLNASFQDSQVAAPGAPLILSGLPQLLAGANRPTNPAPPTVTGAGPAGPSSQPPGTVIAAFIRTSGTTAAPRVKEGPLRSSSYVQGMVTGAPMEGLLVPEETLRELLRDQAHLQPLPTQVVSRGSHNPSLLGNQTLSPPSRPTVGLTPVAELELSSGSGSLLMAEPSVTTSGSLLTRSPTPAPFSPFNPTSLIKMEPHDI
ELF1, sequence (P32519 whole entry): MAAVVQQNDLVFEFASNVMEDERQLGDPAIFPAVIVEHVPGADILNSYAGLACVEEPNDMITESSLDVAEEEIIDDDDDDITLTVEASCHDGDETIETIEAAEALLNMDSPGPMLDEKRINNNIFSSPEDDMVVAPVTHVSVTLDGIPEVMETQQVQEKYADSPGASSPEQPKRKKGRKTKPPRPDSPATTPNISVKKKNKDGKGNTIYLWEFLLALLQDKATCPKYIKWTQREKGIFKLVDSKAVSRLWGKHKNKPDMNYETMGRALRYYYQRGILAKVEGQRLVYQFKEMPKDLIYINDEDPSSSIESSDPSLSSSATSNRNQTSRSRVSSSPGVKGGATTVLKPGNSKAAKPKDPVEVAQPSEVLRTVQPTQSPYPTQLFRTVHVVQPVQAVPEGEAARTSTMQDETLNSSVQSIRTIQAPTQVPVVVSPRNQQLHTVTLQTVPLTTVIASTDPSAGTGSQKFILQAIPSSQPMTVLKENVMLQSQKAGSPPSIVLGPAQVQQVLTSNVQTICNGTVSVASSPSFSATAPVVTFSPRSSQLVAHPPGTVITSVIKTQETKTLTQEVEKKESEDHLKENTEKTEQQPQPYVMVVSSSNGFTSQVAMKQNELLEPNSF
ETV1, sequence (P50549 whole entry): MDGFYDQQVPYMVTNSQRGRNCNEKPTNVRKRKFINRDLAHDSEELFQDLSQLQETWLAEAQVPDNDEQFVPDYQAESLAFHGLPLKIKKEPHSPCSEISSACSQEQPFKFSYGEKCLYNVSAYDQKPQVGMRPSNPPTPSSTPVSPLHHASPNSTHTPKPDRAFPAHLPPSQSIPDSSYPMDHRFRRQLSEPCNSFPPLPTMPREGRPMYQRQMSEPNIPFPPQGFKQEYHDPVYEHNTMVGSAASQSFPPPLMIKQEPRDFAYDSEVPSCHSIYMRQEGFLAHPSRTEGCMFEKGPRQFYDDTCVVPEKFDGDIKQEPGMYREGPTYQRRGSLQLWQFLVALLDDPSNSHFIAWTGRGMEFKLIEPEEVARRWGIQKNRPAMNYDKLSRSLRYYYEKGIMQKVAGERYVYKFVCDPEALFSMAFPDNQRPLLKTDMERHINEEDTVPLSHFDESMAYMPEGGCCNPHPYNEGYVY
ETV5, sequence (P41161 whole entry): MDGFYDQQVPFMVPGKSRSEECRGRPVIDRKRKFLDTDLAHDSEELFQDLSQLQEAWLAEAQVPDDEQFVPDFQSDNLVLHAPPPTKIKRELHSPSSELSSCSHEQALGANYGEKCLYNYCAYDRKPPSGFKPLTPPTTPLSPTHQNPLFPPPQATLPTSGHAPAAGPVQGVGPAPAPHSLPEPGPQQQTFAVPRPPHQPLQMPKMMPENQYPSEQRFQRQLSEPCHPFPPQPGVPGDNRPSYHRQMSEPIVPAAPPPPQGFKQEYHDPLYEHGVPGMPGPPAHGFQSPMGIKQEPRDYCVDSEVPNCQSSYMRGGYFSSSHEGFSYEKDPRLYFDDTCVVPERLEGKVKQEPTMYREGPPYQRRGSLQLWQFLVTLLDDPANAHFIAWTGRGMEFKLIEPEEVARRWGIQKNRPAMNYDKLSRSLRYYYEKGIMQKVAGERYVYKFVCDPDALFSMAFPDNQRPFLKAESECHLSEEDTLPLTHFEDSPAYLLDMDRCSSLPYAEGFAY
CRX, sequence (O43186 whole entry): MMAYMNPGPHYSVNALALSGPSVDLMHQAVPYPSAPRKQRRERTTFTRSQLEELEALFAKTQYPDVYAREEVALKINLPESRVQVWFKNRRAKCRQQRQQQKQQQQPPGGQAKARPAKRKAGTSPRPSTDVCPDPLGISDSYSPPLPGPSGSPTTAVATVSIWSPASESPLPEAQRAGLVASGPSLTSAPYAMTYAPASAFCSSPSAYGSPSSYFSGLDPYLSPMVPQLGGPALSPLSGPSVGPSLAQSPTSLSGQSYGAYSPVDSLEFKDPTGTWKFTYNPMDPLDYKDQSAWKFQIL
SPIB, sequence (Q01892 whole entry): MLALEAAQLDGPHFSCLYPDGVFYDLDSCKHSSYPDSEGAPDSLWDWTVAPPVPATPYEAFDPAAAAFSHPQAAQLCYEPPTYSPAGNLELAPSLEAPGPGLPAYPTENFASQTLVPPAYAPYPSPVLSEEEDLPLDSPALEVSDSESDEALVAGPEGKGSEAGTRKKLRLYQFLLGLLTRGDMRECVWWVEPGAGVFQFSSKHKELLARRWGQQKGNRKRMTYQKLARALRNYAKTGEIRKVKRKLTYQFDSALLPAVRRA

Sequence: ACTCGA
- binding signal (FLI1): 1.35 fold enrichment (6-mer frequency, TF over GST control)
- binding signal (ELK1): 1.48 fold enrichment (6-mer frequency, TF over GST control)
- binding signal (GABPA): 1.44 fold enrichment (6-mer frequency, TF over GST control)
- binding signal (ERG): 1.22 fold enrichment (6-mer frequency, TF over GST control)
- binding signal (ELF1): 1.49 fold enrichment (6-mer frequency, TF over GST control)
- binding signal (EHF): 1.14 fold enrichment (6-mer frequency, TF over GST control)
- binding signal (SPI1): 1.26 fold enrichment (6-mer frequency, TF over GST control)
- binding signal (SPIB): 1.24 fold enrichment (6-mer frequency, TF over GST control)
- binding signal (ELK3): 1.27 fold enrichment (6-mer frequency, TF over GST control)
- binding signal (FEV): 1.29 fold enrichment (6-mer frequency, TF over GST control)
- binding signal (ETV5): 1.27 fold enrichment (6-mer frequency, TF over GST control)
- binding signal (HSF1): 1.99 fold enrichment (6-mer frequency, TF over GST control)
- binding signal (SPIC): 1.51 fold enrichment (6-mer frequency, TF over GST control)
- binding signal (ELF4): 1.31 fold enrichment (6-mer frequency, TF over GST control)
- binding signal (ELK4): 1.35 fold enrichment (6-mer frequency, TF over GST control)
- binding signal (ETV2): 1.46 fold enrichment (6-mer frequency, TF over GST control)
- binding signal (CRX): 1.37 fold enrichment (6-mer frequency, TF over GST control)
- binding signal (ETV1): 1.33 fold enrichment (6-mer frequency, TF over GST control)
